DT40 TDP1 no CPT: qHTS for Inhibitors of human tyrosyl-DNA phosphodiesterase 1 (TDP1): qHTS in cells in absence of CPT; DT40 Tdp1-/- hTDP1 cells, no CPT, ATP luminescence, 48 h; Potency, µM (doses to about 46.2 µM), for inactives: at the top dose activity change, negative = growth inhibition, hits mostly inhibitors; actives 15% (n = 420,000); AID 686978, 2013; also: potency is read from the fitted curve at half-maximal effect; nearly all actives have a fitted effect of over 55% in size
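Chicken DT40 Tdp1-/- cells stably complemented with human TDP1 were seeded at 400 cells/well with DMSO in place of 20 nM camptothecin. After compound pinning, cells grew at least 48 hr at 37 °C; viability read by CellTiter-Glo luminescence.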
ELG1 DNA repair: inhibitors of ELG1-dependent DNA repair in HEK293T cells | Potency, µM (top dose mostly 46.1 µM), without a hit: top-dose activity change, negative = inhibition, actives largely listed as inhibitors | HEK293T ELG1-luciferase reporter, luminescence, 16 h; DNA damage induced by 5-fluorouridine | actives 2.3% (n = 330,000); also: potency is read from the fitted curve at half-maximal effect; nearly all actives have a fitted effect of over 55% in size
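Step one: seed 2,000 cells per well. Step two: pin-transfer compound or DMSO alongside 5-fluorouridine. Step three: incubate 16 hr, 37 °C, 5% CO2. Step four: add ONE-Glo, wait 30 min, read luminescence.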
HT1080NT lethal: kills 2HG-producing HT-1080-NT fibrosarcoma cells; HT-1080-NT fibrosarcoma viability, CellTiter-Glo ATP luminescence, 48 h; Potency, µM (top dose mostly 46.1 µM), for the others: at the top dose activity, negative = less viability, actives largely listed as cytotoxic; actives 1.6% (n = 360,000);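 also: NT is the 2HG producing partner of a matched IDH1 knockdown line; potency is read from the fitted curve at half-maximal effect; 0% = DMSO-treated cells and -100% = media-only wells without cells; nearly all actives have a fitted effect of over 55% in size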
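Compounds were tested in concentration-response format on HT-1080-NT cells for 48 hours at 37 degrees C. Cell viability came from CellTiter-Glo luminescence; curves were classified by r2, response magnitude and activity.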
IL-1B inflam inh: inflammasome signaling inhibition, IL-1 beta readout; THP-1 LPS/ATP IL-1B secretion, AlphaLISA, 16 h; hits give low values; activity change, % at 57.5 µM; actives 4.7% (n = 360,000); in the data active = activity change below about -50%; inconclusive = mostly about -30% to -49%
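THP-1 cells pretreated 1 hr with compounds (up to 57.5 uM final), then stimulated with LPS (250 ng/mL final) plus ATP (1.25 mM final); secreted IL-1B measured by AlphaLISA after 16 hr, decreased signal indicating inhibition.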
TDP1 cell CPT: growth inhibition of DT40 Tdp1-/-;hTDP1 cells with camptothecin (screen for TDP1 inhibitors) | chicken DT40 Tdp1-/-;hTDP1 cells + 20 nM CPT, ATP luminescence, 48 h | Potency, µM (doses to about 46.2 µM), for the others: top-dose activity change, negative = growth inhibition, usual class: inhibitors | actives 12% (n = 420,000); also: potency is read from the fitted curve at half-maximal effect; nearly all actives have a fitted effect of over 55% in size
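Chicken DT40 Tdp1-/- cells stably complemented with human TDP1 were seeded at 400 cells/well in medium containing 20 nM camptothecin, exposed to pin-transferred compounds, and grown at 37 °C for at least 48 hr. Viability was read as ATP luminescence.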
HT1080 IDH1KD tx: toxicity to HT-1080 IDH1 knockdown cells (counter line); HT-1080 IDH1 knockdown viability, ATP luminescence, 48 h; Potency, µM (top dose mostly 46.1 µM), for the others: top-dose activity, negative = toxicity, hits mostly cytotoxic; actives 2% (n = 360,000); AID 686971;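 also: potency is read from the fitted curve at half-maximal effect; 0% = DMSO wells and -100% = cell-free medium wells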
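Viability of IDH1-knockdown HT-1080 fibrosarcoma cells was assessed by CellTiter-Glo after 48 h at 37 °C with titrated compound; concentration-effect curves were classified by fit quality and response size.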
* hit, by the source's call; ? = inconclusive; nt = not tested or not shown; ! = a repeat was not active. The list is not random: actives were taken first. Their share in the collection is about 19%. Unless noted, calls follow the shape of the dose curve; as a rule, active = well fitted curve in the direction sought with a large enough effect; inconclusive = small, poorly fitted or top-dose-only effect, or another doubt; inactive = no such curve, though single readings can be large; an effect the other way counts as inactive or inconclusive. Unless noted, % is scaled to controls: 0 for no effect and ±100 for the full control effect.

SMILES	DT40 TDP1 no CPT	ELG1 DNA repair	HT1080NT lethal	IL-1B inflam inh	TDP1 cell CPT	HT1080 IDH1KD tx
O=C(O)C1C2c3ccccc3C(=O)C1(C(=O)O)c1ccccc12 (configuration not stated)	-5%	nt	9%	20	8%	11%
CC(N)C(=O)NC1C2C(=C(O)CC(O)C2O)C(=O)OC1(C)C(Cl)Cl (configuration not stated)	0.16µM*	nt	?	-100*	0.18µM*	0.92µM*
CC(C)NS(=O)(=O)c1ccc(OCC(=O)N2CCN(Cc3ccc4c(c3)OCO4)CC2)c(Cl)c1	18µM*	12µM*	?	-17	16µM*	?
CN1[C@H](CC(=O)c2ccccc2)CCC[C@H]1C[C@H](O)c1ccccc1	-25%	nt	nt	nt	-2%	nt
COc1ccc(CCNc2nccn(-c3ccc(C)c(C)c3)c2=O)cc1OC	13µM*	nt	nt	nt	15µM*	nt
BrCC(Br)C1CCC(Br)C(Br)C1 (configuration not stated)	-21%	13%	15%	39	?	7%
COc1cc(C(c2c(O)c3ccccc3oc2=O)c2c(C)n(C)n(-c3ccccc3)c2=O)ccc1OCC(=O)O (configuration not stated)	-1%	nt	nt	nt	4%	nt
CS(=O)(=O)c1ccc(C2=C(CNC(=O)c3nccs3)[C@H]3CC[C@@H](C2)N3Cc2ccccc2)cc1	?	nt	0%	-2	-3%	4%
c1ccc(C(c2ccccc2)c2ccncc2)cc1	21µM*	nt	-9%	-27	?	0%
Cc1ccccc1NC1(C#N)CCCCC1	-10%	15%	0%	-2	-5%	-4%
CC(=O)O[C@H]1C(=O)[C@@]2(C)C([C@H](OC(=O)c3ccccc3)[C@]3(O)C[C@H](O)C(C)=C1C3(C)C)[C@]1(OC(C)=O)CO[C@@H]1C[C@H]2O (some centres not stated)	5.8µM*	-15%	-20%	26	7.3µM*	-28%
CC(N)[C@H](O)c1ccccc1 (some centres not stated)	0%	nt	nt	nt	3%	nt
C=CCn1c(O)c(C(CC)=NCc2ccc3c(c2)OCO3)c(=O)[nH]c1=O	?	7%	-24%	nt	?	-20%
CCOP(=O)(OCC)C(O)c1cccnc1 (configuration not stated)	-8%	0%	14%	4	10%	10%
c1cc2c(cc1N1CCCCC1)C1CC2CCN1 (configuration not stated)	-28%	nt	-3%	3	?	1%
CC(C)N(C(=O)CCl)c1ccccc1	8.2µM*	nt	3.7µM*	-51*	6.5µM*	?
COC(=O)C1=C(c2cccc(OCc3ccccc3)c2)C[C@@H]2CC[C@H]1N2C(=O)NCCOc1ccccc1	21µM*	-27%	-7%	-14	?	-12%
c1ccc2nc3ccccc3cc2c1	13µM*	nt	nt	nt	10µM*	nt
CCN(CC)c1ccc(N=Cc2c(O)n(Cc3ccco3)c(=O)[nH]c2=O)cc1	-12%	-2%	4%	nt	1%	5%
O=C(O)CNCP(=O)(O)O	3%	nt	nt	nt	-4%	nt
CC1(C)N(O)C(c2ccc(C(=O)O)cc2)=[N+]([O-])C1(C)C	-13%	nt	nt	nt	9%	nt
O=C(COc1ccc(Cl)cc1)N1CCN(Cc2ccc([N+](=O)[O-])cc2)CC1	23µM*	?	-6%	-23	?	-13%
C[N+](C)(C)CC1CCCC1=O (configuration not stated)	-14%	nt	7%	6	-1%	4%
Cc1cc(S(=O)(=O)NCC(C)C)ccc1OCC(=O)N1CCN(Cc2ccccc2)CC1	-65%	?	-16%	-2	?	-19%
O=C(NCC1=C(c2ccc3ccccc3c2)C[C@@H]2CC[C@H]1N2Cc1ccco1)c1cccnc1	?	nt	-3%	-8	-27%	1%
SMILES	DT40 TDP1 no CPT	ELG1 DNA repair	HT1080NT lethal	IL-1B inflam inh	TDP1 cell CPT	HT1080 IDH1KD tx
CCOC(=O)c1ccc(NC(=O)c2c(O)[nH]c(=O)[nH]c2=O)cc1	?	6%	1%	10	?	0%
CCCc1nc(SC)ncc1C(=O)Nc1ccc(Cl)cc1C(=O)c1ccccc1	23µM*	nt	nt	nt	?	nt
CCOC(=O)c1ccc(NC(=O)c2cccn(Cc3ccccc3F)c2=O)cc1	21µM*	nt	nt	nt	?	nt
Nc1ccccc1	-19%	nt	nt	nt	-17%	nt
[O-][n+]1onc2c1CCC1N(O)CCC21O (configuration not stated)	17%	6%	6%	3	-1%	0%
[O-]c1ccccc1-[n+]1c(-c2ccccc2)cc(-c2ccccc2)cc1-c1ccccc1	2.1µM*	?	nt	-84*	2.1µM*	?
C[C@H](CO)N1C[C@H](C)[C@@H](CN(C)S(=O)(=O)c2cccs2)Oc2ccc(NC(=O)Nc3ccc(C(F)(F)F)cc3)cc2C1=O	18µM*	?	?	-2	16µM*	-61%
Cc1cc(S(=O)(=O)NC(C)C)ccc1OCC(=O)N1CCN(Cc2ccc3c(c2)OCO3)CC1	?	-26%	?	-9	16µM*	?
Oc1ccc(C2NCc3ccccc3-n3cccc32)cc1Cl (configuration not stated)	?	-10%	-21%	-13	?	-20%

Screening data: PubChem BioAssay, National Center for Advancing Translational Sciences (NCATS)
